Measurements: PMC13541613, “GHT-SELEX demonstrates unexpectedly high intrinsic sequence specificity and complex DNA binding of many human transcription factors”

Legend:
Assay in all cases: HT-SELEX; 20 mM HEPES pH 7, 140 mM KCl, 5 mM NaCl, 1 mM K2HPO4, 2 mM MgSO4, 100 uM EGTA, ZnSO4, 0.1% Tween20; room temperature, 1 h; high values mean tight binding
Settings in all cases: protein: ivt; tags: eGFP (N-terminal); dsDNA, one strand shown
ZNF721 full-length = ZNF721 full-length (Homo sapiens, UniProt Q8TF20-2 1-923)
Outline: (§1)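 A tagged transcription factor, either full-length or its DNA-binding-domain fragment, was made in HEK293 lysate or cell-free extract, immobilised on beads and incubated with a randomized 40-base DNA library for 1 h at room temperature in HEPES/KCl low-stringency buffer containing Tween20. Washed beads were heat-eluted, and the bound DNA was PCR-amplified over successive cycles and Illumina-sequenced at ~3 million 60 bp reads per sample. The binding signal is the relative k-mer count in selected reads, where a higher value means tighter binding.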

ZNF721 DBD1 = ZNF721 DBD1 (Homo sapiens, UniProt Q8TF20-2 29-461)
Outline: as §1

ZNF721 DBD2 = ZNF721 DBD2 (Homo sapiens, UniProt Q8TF20-2 395-923)
Outline: as §1

ZNF721 DBD1, sequence (Q8TF20 17-449): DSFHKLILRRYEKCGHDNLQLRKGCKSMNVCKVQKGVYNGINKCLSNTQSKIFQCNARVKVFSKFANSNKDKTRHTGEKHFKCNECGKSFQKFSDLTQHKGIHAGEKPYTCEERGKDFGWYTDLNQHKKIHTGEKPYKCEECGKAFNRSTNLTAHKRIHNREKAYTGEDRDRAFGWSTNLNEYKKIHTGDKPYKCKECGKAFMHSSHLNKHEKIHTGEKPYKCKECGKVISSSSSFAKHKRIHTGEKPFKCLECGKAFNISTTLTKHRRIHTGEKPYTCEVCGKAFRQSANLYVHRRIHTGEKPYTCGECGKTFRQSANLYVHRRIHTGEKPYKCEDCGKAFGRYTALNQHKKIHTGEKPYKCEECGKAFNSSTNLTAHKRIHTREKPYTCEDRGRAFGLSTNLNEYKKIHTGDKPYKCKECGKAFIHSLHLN
ZNF721 DBD2, sequence (Q8TF20 383-911): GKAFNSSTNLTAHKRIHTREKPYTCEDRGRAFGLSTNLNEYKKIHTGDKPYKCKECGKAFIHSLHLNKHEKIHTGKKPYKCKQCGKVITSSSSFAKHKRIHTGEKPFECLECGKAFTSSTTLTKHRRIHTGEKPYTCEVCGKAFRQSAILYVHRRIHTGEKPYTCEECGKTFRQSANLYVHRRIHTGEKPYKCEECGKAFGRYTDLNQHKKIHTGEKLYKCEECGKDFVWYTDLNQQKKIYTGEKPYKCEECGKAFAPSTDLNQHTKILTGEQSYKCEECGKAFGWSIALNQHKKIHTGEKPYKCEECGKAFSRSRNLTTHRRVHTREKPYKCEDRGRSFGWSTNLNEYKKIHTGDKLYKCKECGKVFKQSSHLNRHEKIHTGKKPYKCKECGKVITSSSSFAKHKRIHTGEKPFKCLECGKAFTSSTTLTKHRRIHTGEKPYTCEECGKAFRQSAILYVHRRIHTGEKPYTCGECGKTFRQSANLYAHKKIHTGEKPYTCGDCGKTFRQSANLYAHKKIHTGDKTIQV
ZNF721 full-length, sequence (Q8TF20 other isoform, or with tags, fused parts or gaps): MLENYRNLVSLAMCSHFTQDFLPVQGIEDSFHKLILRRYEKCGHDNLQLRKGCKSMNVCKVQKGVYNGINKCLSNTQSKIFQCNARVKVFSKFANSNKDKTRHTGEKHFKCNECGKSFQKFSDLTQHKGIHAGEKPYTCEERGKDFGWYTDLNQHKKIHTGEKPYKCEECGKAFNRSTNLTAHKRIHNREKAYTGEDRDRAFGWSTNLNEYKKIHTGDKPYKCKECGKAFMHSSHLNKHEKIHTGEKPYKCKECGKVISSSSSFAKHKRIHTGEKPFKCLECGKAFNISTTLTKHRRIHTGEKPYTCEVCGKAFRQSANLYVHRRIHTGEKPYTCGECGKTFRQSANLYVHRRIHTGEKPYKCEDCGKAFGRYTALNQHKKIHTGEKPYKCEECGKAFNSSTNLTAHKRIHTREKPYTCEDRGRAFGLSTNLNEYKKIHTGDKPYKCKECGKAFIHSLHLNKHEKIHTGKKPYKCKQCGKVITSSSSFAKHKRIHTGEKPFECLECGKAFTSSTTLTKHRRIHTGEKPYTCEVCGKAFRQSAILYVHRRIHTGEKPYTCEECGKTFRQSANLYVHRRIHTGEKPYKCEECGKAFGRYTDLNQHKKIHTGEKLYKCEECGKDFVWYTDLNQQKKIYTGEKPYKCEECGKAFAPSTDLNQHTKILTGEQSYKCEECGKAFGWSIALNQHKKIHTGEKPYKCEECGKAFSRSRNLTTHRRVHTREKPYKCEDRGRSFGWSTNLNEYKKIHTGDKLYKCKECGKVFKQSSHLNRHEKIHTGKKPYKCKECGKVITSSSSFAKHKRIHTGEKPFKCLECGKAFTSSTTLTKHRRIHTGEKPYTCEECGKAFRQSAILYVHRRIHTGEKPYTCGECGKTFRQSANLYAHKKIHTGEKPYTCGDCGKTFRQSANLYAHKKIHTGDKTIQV

Sequence | binding signal (ZNF721 full-length) [relative 10-mer count] | binding signal (ZNF721 DBD1) [relative 10-mer count] | binding signal (ZNF721 DBD2) [relative 10-mer count]
ACCCACCCCC | 0.265 | 0.0111 | 0.00252
GGGGTGGGAC | 0.111 | 0.00449 | 0.00108
ACCCCCCAAC | 0.103 | 0.00321 | 0.00407
CCCCCACCCC | 0.44 | 0.0205 | 0.00276
CACCGCCCCC | 0.171 | 0.00803 | 0.003
CCCACCATCC | 0.152 | 0.00647 | 0.00527
CCCCCTCCCA | 0.157 | 0.00784 | 0.00455
CCCCTCCCAC | 0.218 | 0.0104 | 0.00695
CCTCCCCCAC | 0.216 | 0.01 | 0.00767
CAGCGTTACC | 0.138 | 0.00147 | 0.297
CCGCGCCCCC | 0.115 | 0.00427 | 0.0018
AGGGGGCGGG | 0.128 | 0.00463 | 0.0012
GCCACCACCC | 0.106 | 0.00413 | 0.00204
AAAAAGCTGC | 0.229 | 0.0954 | 0.00372
CCTCCCCCGC | 0.131 | 0.00647 | 0.00348
CCCACCGCCA | 0.13 | 0.00422 | 0.00563
GTATGAAGCA | 0.171 | 0.261 | 0.00132
CCCCGCCCTC | 0.146 | 0.00601 | 0.00216
CAACCCCCCC | 0.131 | 0.00431 | 0.00252

Sequence | binding signal (ZNF721 full-length) [relative 10-mer count] | binding signal (ZNF721 DBD1) [relative 10-mer count] | binding signal (ZNF721 DBD2) [relative 10-mer count]
CCCACACCAC | 0.137 | 0.00541 | 0.00503
CCCCGCGCCC | 0.138 | 0.00482 | 0.00228
ACCCCGACCC | 0.102 | 0.00284 | 0.0012
CCCCCCCGCC | 0.204 | 0.00706 | 0.00276
GCCCACCACC | 0.17 | 0.00688 | 0.00336
ATGTGTATGA | 0.12 | 0.124 | 0.0018
ACCCCACCAC | 0.199 | 0.00738 | 0.00407
ACGAAAAAAA | 0.107 | 0.0146 | 0.0612
CCCCCGCCGC | 0.128 | 0.00436 | 0.00168
AAAAAAAGCT | 0.472 | 0.169 | 0.00923
CCCACCCCAA | 0.151 | 0.00642 | 0.00575
CCCAACCCCA | 0.132 | 0.00459 | 0.00372
AGCGTACCCA | 0.188 | 0.0311 | 0.162
CCACCACACC | 0.148 | 0.00537 | 0.00587
ACCCCACACC | 0.14 | 0.00436 | 0.00276
CCCACCCCAC | 0.354 | 0.0155 | 0.00863
ACCACCCCAC | 0.201 | 0.0072 | 0.00479
CCCACCACCG | 0.12 | 0.00514 | 0.00503
